Screening results (PubChem)
IL-1B inflam inh: blocks inflammasome-driven IL-1 beta release. THP-1 LPS/ATP IL-1B secretion, AlphaLISA, 16 h; active compounds read low. AID 743279. activity change, % at 57.5 µM. hit rate 4.7% among 360,000; in the data active = activity change below about -50%; inconclusive = mostly about -30% to -49%; note: % is set by controls: 0 for no effect and ±100 for the full control effect
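THP-1 cells pretreated 1 hr with compounds (up to 57.5 uM final), then stimulated with LPS (250 ng/mL final) plus ATP (1.25 mM final); secreted IL-1B measured by AlphaLISA after 16 hr, decreased signal indicating inhibition.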
ASM inhibitor: human S-ASM enzyme inhibition | P17405 | placental ASM, HMU-PC fluorogenic substrate, 60 min | Potency, µM (doses to about 57.5 µM), without a hit: at the top dose activity change, negative = inhibition, most hits filed as inhibitors | hit rate 0.006% among 340,000; note: potency is the fitted concentration of half-maximal effect
Target sequence (P17405 47-631 limits assumed): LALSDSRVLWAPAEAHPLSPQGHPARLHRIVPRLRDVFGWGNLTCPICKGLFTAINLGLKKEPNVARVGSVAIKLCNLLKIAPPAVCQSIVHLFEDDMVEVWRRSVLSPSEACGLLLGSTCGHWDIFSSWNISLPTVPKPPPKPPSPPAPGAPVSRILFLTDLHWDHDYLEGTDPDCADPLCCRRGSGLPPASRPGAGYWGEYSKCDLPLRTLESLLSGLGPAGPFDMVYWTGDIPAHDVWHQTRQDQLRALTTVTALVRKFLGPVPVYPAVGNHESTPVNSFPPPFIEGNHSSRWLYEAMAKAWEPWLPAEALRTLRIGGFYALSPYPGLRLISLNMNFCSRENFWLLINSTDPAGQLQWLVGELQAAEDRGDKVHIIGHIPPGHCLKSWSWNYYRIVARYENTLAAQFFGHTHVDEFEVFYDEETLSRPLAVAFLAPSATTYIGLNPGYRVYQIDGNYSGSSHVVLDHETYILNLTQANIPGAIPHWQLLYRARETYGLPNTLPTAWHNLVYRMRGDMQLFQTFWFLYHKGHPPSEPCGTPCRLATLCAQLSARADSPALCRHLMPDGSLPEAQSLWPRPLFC
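Steps: dispense placental human ASM, pin compound, wait 10 min at room temperature, add HMU-PC0 substrate at 9 uM final, incubate 60 min at 37 °C, add stop solution raising pH to 10, read fluorescence.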
DT40 TDP1 CPT: growth inhibition of DT40 Tdp1-/-;hTDP1 cells with camptothecin (screen for TDP1 inhibitors) | hit rate 12% among 420,000 | AID 686979 | Potency, µM (series often up to 46.2 µM), inactives show at the highest dose activity change, negative = growth inhibition, actives largely listed as inhibitors | chicken DT40 Tdp1-/-;hTDP1 cells + 20 nM CPT, ATP luminescence, 48 h; note: potency is the fitted concentration of half-maximal effect; % is set by controls: 0 for no effect and ±100 for the full control effect; nearly all actives have a fitted effect of over 55% in size
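Cell growth measured by CellTiter-Glo luminescence after a minimum 48 h, 37 C compound exposure with 20 nM CPT in Tdp1-knockout DT40 cells stably expressing hTDP1, seeded 400/well; qHTS titration format.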
DT40 TDP1 no CPT: qHTS for Inhibitors of human tyrosyl-DNA phosphodiesterase 1 (TDP1): qHTS in cells in absence of CPT. AID 686978, 2013. DT40 Tdp1-/- hTDP1 cells, no CPT, ATP luminescence, 48 h. hit rate 15% among 420,000. Potency, µM (series often up to 46.2 µM), inactives show at the highest dose activity change, negative = growth inhibition, actives largely listed as inhibitors; note: potency is the fitted concentration of half-maximal effect; % is set by controls: 0 for no effect and ±100 for the full control effect; nearly all actives have a fitted effect of over 55% in size
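Cells were dispensed at 400 per well, compounds added by pin tool, plates incubated ≥48 hr at 37 °C, then CellTiter-Glo added for 30 min at room temperature before luminescence reading. Line: DT40 Tdp1-/- complemented with hTDP1; camptothecin omitted.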
HepG2 tox: HepG2 cytotoxicity, counter-screen for TGF-b inhibitors | AID 588856 | Potency, µM (series often up to 46.1 µM), inactives show at the highest dose activity change, negative = cytotoxicity, usual class: cytotoxic | hit rate 0.76% among 410,000 | HepG2 CAGA-GFP viability, ATP luminescence, 18 h; note: potency is the fitted concentration of half-maximal effect
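CellTiter-Glo luminescence gave cytotoxicity after 18 hours at 37 degrees C. The cells were HepG2 CAGA-GFP in 1% FBS DMEM, stimulated with 500 pg/mL TGF-beta after compound addition. %Activity was normalised to no-cell wells (complete cell-killing) and DMSO (no toxicity), and curves were fitted and classified.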
TGFb inhibitor: TGF-b pathway inhibition; HepG2 CAGA-GFP TGF-b/SMAD3 reporter, GFP fluorescence, 18 h; TGF-beta stimulated, 500 pg/mL final; Potency, µM (doses to about 46.1 µM), inactives show top-dose activity, negative = inhibition, usual class: inhibitors; hit rate 1.2% among 410,000; note: potency is the fitted concentration of half-maximal effect; % is set by controls: 0 for no effect and ±100 for the full control effect; nearly all actives have a fitted effect of over 65% in size
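Inhibition was scored as loss of TGF-beta-induced (500 pg/mL final, 18 hours, 37 degrees C) GFP in HEPG2 cells carrying a CAGA-GFP reporter, in DMEM with 1% FBS. Well GFP was summed per cell; Activity was normalised to unstimulated and stimulated DMSO wells, then concentration-response fitting.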
Starred values were filed as active, the others as inactive; i = inactive; ? = inconclusive; · = no result shown; [ ] = another dose, or the depositor's remark. Hits are enriched below; roughly 19% of the tested compounds scored in any of these assays. Unless noted, calls come from the whole dose curve; as a rule, active = well fitted curve in the direction sought with a large enough effect; inconclusive = small, poorly fitted or top-dose-only effect, or another doubt; inactive = no such curve, though single readings can be large; an effect the other way counts as inactive or inconclusive.

SMILES | IL-1B inflam inh | ASM inhibitor | DT40 TDP1 CPT | DT40 TDP1 no CPT | HepG2 tox | TGFb inhibitor
COc1ccccc1-c1noc(-c2ccc(NCc3cccnc3)c([N+](=O)[O-])c2)n1 | · | · | ? | ? | -16% | -22%
COc1ccc(N(CC(=O)Nc2cccc(N(C)S(C)(=O)=O)c2)S(=O)(=O)c2ccc(F)cc2)cc1 | -18 | -5% | 16µM* | ? | -30% | ?
Cc1cccc(N2CCN(S(=O)(=O)c3c(C(=O)N4CCCCC4)c(C)n(C)c3C)CC2)c1C | 0 | -2% | ? | ? | -3% | -1%
CCNC(=S)Nc1ccc(OCC)cc1 | 0 | 3% | 1% | -28% | -24% | 16%
O=C(Nc1nc(-c2ccccc2)cs1)Nc1ccc(F)cc1F | -16 | -2% | 9.2µM* | 9.2µM* | 3% | 0%
CN(CC(=O)Nc1ccccc1C(F)(F)F)CC(=O)N1CCCCCC1 | 3 | 1% | 2% | -13% | 0% | 1%
Fc1ccccc1-c1nc2c(s1)CCc1onc(-c3ccc(Br)cc3)c1-2 | 2 | -1% | 2% | -3% | 5% | 3%
Cc1ccc(C)c(Sc2ccc(NC(=O)CCl)cc2)c1 | -88* | -2% | 16µM* | 18µM* | -119% | ?
Cc1ccc(CCNC(=O)c2c[nH]c3ccc(S(=O)(=O)Nc4ccc(C)cc4C)cc3c2=O)cc1 | · | · | ? | ? | -84% | ?
CC(=O)Nc1ccc(S(=O)(=O)N2CCN(c3ccc(C)c(C)c3)CC2)cc1 | · | · | · | · | -2% | -2%
COC(=O)c1c(NC(=O)Cc2coc3cc(C)ccc23)sc2c1CCC2 | · | · | -30% | 3.3µM* | 4% | 1%
CCCCOC(=O)c1ccc(NC(=O)Nc2ccc(OC)c(OC)c2)cc1 | -13 | -20% | ? | ? | -4% | ?
CCOC(=O)c1[nH]c(C)c(C(=O)OCC(=O)NC(C)c2ccc(F)cc2)c1C (stereo not given) | 0 | -4% | 1.6µM* | 1.2µM* | 2% | 3%
CC(=O)Nc1ccc2c(c1)C(=O)N(c1cccc3ccccc13)C2=O | 2 | -1% | 0% | 11% | -49% | 16%
O=C(CCn1cnc2ccccc2c1=O)Nc1nc(-c2ccc(Br)cc2)cs1 | -9 | 1% | ? | 16µM* | 0% | 4%
CCCn1ccc2c(OCC(=O)Nc3ccccc3OCC)cccc2c1=O | · | · | 21µM* | 12µM* | -33% | ?
CCCNC(=O)C1(C)CCCN(C(=O)c2sccc2C)C1 (stereo not given) | 9 | · | -5% | 7% | -3% | -8%
COc1ccc(OC)c(NC(=S)N2CCN(c3ccccn3)CC2)c1 | -12 | 3% | 3% | -21% | 11% | -1%
Cc1ccc(C)c(S(=O)(=O)c2cn(C)c3cc(F)c(F)cc3c2=O)c1 | · | · | -18% | -16% | 6% | -10%
CCOC(=O)c1ccc(NC(=O)CN2C(=O)COc3ccc(Cl)cc32)cc1 | · | · | 13µM* | 16µM* | -10% | 0%
Cc1onc(-c2ccccc2)c1C(=O)NNC(=S)NC(=O)/C=C/c1cccs1 | 30 | 2% | 16µM* | 23µM* | -16% | 0%
C[C@@H]1CN([C@H](C)CO)C(=O)Cc2cc(NS(=O)(=O)c3cn(C)cn3)ccc2O[C@H]1CN(C)S(=O)(=O)c1ccc(Cl)cc1 | 0 | -1% | 1% | -1% | -20% | -3%
COCCNC(=O)C1CCCN(Cc2cccc(C(F)(F)F)c2)CC1 (stereo not given) | 20 | · | 14% | -4% | 19% | 39%
O=C(O)CCC(=O)Nc1ccc(-c2nnc(-c3ccco3)o2)cc1 | 1 | 2% | 4% | 1% | 6% | -12%
COc1cc(NC(=O)c2cccc(Cl)c2)c(OC)cc1NC(=O)CN1CCCCC1 | -79* | -1% | ? | ? | 2% | 2%
SMILES | IL-1B inflam inh | ASM inhibitor | DT40 TDP1 CPT | DT40 TDP1 no CPT | HepG2 tox | TGFb inhibitor
N#Cc1ccc(-c2nc3ccc(Cl)cn3c2Cc2cccc(Cl)c2)cc1 | -15 | · | ? | 21µM* | -47% | ?
COCCn1c(N)c(C(=O)OCc2ccccc2)c2nc3ccccc3nc21 | 8 | i | -8% | ? | 12% | -24%
CN(C)c1ccc(-c2noc(C3CC(=O)N(c4ccc5c(c4)OCCO5)C3)n2)cc1 (stereo not given) | · | · | 4.6µM* | 2.9µM* | -10% | 17%
Cc1ccccc1CNC(=O)c1ccc(CSCc2ccccc2)cc1 | -23 | -2% | ? | 21µM* | -19% | -3%
O=C(NCCc1csc2nc(-c3ccc(F)cc3)nn12)c1cccc(C(F)(F)F)c1 | · | · | ? | ? | -25% | -20%
CNC(=O)c1cc(NC(=O)CCn2nc(-c3ccccc3)c3ccccc3c2=O)ccc1OC | -3 | -7% | 2% | -27% | 0% | 9%
CN(C)c1ccc(NS(=O)(=O)c2ccc(Cl)cc2)cc1 | -1 | 3% | 18µM* | ? | -20% | ?
CCCCCc1cc(O)c2c(C)cc(=O)oc2c1 | -25 | -2% | 23µM* | 16µM* | -51% | -27%
C=CC[C@H](CC(=O)N(CCO)Cc1ccccc1)C(=O)N[C@H](COC(=O)[C@@H](CC=C)Cc1ccc(F)cc1)C(C)(C)C | -61* | -3% | ? | ? | 0% | ?
Cc1nn(-c2ccccc2)c2c1N(CCCC(=O)NCc1ccc(Cl)cc1)C(=O)CS2 | · | · | 26µM* | 23µM* | -25% | ?
O=C(Nc1cccc(-c2cscn2)c1)C1CCN(Cc2ccc(CO)o2)CC1 | 0 | -4% | -10% | ? | -13% | -8%
O=C1OCC2=C1C(c1ccc3c(c1)OCO3)Sc1ccccc1N2 (stereo not given) | -11 | -1% | 13µM* | 21µM* | 3% | -4%
CCC1(C2CCN(C(=O)c3ccccc3C)CC2)NC(=O)N(CCc2scnc2C)C1=O (stereo not given) | · | · | 15%[9.04 µM] | 4% | · | ·
Cc1cc(C(=O)N(C)CC(=O)Nc2ccc(Cl)c(C(F)(F)F)c2)no1 | -10 | 8% | -26% | 16µM* | -16% | -6%
CCCN(CC(=O)Nc1ccc(Cl)cc1Cl)C(=O)/C=C/c1ccco1 | -24 | -5% | ? | 16µM* | -6% | -9%
